Bioassay records as filed in PubChem.
An excerpt weighted towards active compounds, which were near 7.2% of everything screened.
TSHR agonist = activates the human thyroid stimulating hormone receptor | P16473 | HEK293-CNG-TSHR cells (CNG channel as cAMP sensor), membrane potential dye, cAMP | Potency, µM (titrated, usually from 57.1 µM), actives largely listed as activators | 73,000 tested, 0.48% active | AID 926; active = well fitted activation curve with a large enough effect in the main read-out, with a control signal flat, not every such curve was filed as active; inconclusive = small, poorly fitted or top-dose-only effect, or a change in a side signal; inactive = no such curve, though single readings can be large or run the other way; reference of the percent scale not stated here;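 also: the control signal comes from parental cells without the receptor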
Target sequence (P16473 whole entry, looked up): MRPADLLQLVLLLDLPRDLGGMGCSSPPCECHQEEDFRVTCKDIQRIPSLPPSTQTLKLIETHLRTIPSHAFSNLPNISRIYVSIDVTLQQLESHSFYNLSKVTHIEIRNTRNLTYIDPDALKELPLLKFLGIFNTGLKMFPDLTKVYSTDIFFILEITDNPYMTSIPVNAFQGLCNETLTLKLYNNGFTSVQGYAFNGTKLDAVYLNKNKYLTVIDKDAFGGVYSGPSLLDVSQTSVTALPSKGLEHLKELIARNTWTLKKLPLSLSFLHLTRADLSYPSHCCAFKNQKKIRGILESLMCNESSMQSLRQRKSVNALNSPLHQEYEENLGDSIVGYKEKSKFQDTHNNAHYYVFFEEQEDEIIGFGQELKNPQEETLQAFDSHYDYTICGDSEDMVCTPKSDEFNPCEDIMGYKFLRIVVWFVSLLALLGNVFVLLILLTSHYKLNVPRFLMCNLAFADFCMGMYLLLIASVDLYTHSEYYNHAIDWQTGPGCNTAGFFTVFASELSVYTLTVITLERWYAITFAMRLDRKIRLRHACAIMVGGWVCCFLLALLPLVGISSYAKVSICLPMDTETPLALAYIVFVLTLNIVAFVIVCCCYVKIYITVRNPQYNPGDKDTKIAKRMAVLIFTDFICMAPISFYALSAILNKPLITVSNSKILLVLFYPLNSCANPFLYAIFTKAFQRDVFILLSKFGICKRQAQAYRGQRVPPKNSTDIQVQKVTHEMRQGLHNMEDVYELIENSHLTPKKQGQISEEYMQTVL
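HEK 293 cells stably expressing TSHR and a cAMP-gated CNG channel; parental CNG-only cells as counterscreen. Cells preloaded 60 min with membrane potential dye plus 100 uM RO 20-1724, then compound 30 min; fluorescence read at 590 nm.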
Tau filament bind = binders of human tau filaments. Potency, µM (series often up to 57.1 µM). recombinant tau filaments, thioflavin S fluorescence, 15 h; filaments grown with octadecylsulfate alongside compound. 71,000 tested, 2% active. P10636;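 also: actives lower thioflavin S fluorescence by blocking filaments or displacing dye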
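Quantitative HTS: thioflavine S signal from ODS-induced tau filaments, excited at 450 nm, emission 510 nm. Conditions: 1 uM tau, 30 uM ODS, 15 h at 37 C, pH 7.4.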
Luciferase inh = inhibitors of firefly luciferase; 72,000 tested, 2.2% active; purified firefly luciferase, luminescence, 8 min; Potency, µM (top dose mostly 57.1 µM), hits mostly inhibitors; also: nearly all actives have a fitted effect of over 40% in size
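Inhibition of light generation by firefly luciferase from ATP and luciferin was profiled with concentration-response curves per sample, ATP held at 10 uM within the enzyme's linear range. Plates were read by luminescence after an 8-minute ambient incubation.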
HEK293 cAMP ctrl = parental HEK293 cAMP activation (counter-screen). parental HEK293 CNG cAMP sensor, membrane potential fluorescence. Potency, µM (top dose mostly 57.1 µM), usual class: activators. 73,000 tested, 2.5% active. AID 938; also: nearly all actives have a fitted effect of over 55% in size
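Parental HEK 293 cells stably expressing a cAMP-gated CNG channel were loaded with membrane potential dye containing 100 uM RO 20-1724 for 60 min. Compound added for 30 min; depolarization read as fluorescence intensity at 590 nm.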
Bst PK mod = alters activity of Bacillus stearothermophilus pyruvate kinase | purified pyruvate kinase, luminescence ATP production; ribose 5-phosphate activator present at AC10 | Potency, µM | 51,000 tested, 1.2% active | AID 361; in the data active = potency below about 11 µM; inconclusive = mostly about 12 µM to 25 µM;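 the screen sought inhibitors and activators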
ERK AVP inh = vasopressin-driven ERK pathway inhibition. 72,000 tested, 0.99% active. AID 995. HEK293-V1b, vasopressin-stimulated pERK AlphaScreen. Potency, µM (doses to about 57.5 µM), hits mostly inhibitors; also: nearly all actives have a fitted effect of over 55% in size
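HEK293 cells stably expressing V1b receptor, preincubated 30 min at 37 °C with compound, then stimulated 5 min with 25 nM vasopressin. Phospho-ERK by AlphaScreen SureFire after 5 h RT; normalized to DMSO and vasopressin; AC50 by Hill fit.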
A number is an active result; – = inactive; ? = inconclusive; · = not tested or not shown; ! = a repeat was not active; [ ] = dose if it differs, or a comment. Unless noted, calls follow the shape of the dose curve; as a rule, active = well fitted curve in the direction sought with a large enough effect; inconclusive = small, poorly fitted or top-dose-only effect, or another doubt; inactive = no such curve, though single readings can be large; an effect the other way counts as inactive or inconclusive.

SMILES	TSHR agonist	Tau filament bind	Luciferase inh	HEK293 cAMP ctrl	Bst PK mod	ERK AVP inh
FC(F)(F)c1ccc(CN2C[C@@H]3C(c4ccc(C(F)(F)F)cc4)C4(c5ccccc5)CC3(C4)[C@H]2c2ccccc2)cc1 (stereo not given in full)	·	·	·	·	·	–
O=C(Nc1nnc(-c2ccccc2)s1)c1ccc(Cl)c(S(=O)(=O)N2CCOCC2)c1	–[11.4 µM]	–[11.4 µM]	–	–[11.4 µM]	·	–
COc1ccc(OC)c(Nc2nc(-c3cccs3)cs2)c1	–	16µM	–	–	·	?
O=C(Nc1ccc2nsnc2c1)c1cccs1	–	–	–	–	–	–
Cn1c(NCc2cccc(Br)c2)nc2ccccc21	–	–	–	–	–	32µM
CC(C)C[C@@H](CC(=O)N[C@H](CC(=O)N[C@@H]1CCNC[C@H]1C(=O)N[C@H](CC(=O)N[C@@H](CCC(=O)O)CC(=O)O)Cc1c[nH]c2ccccc12)C(C)C)NC(=O)[C@@H]1CCCC[C@H]1N	?	–	·	?	·	·
C[C@@H]1OC(OC2CC[C@@]3(C)C(CC[C@@]4(C)C3CC=C3C5CC(C)(C)CC[C@]5(C(=O)OC5OCC(O)[C@@H](O)[C@@H]5OC5O[C@@H](C)[C@H](O[C@H]6OC(CO)C(O)C(O)C6O)C(O)C5O)C(O)C[C@@]34C)C2(C)C)C(O)C(O)[C@H]1OC1OCC(O)C(O)[C@H]1O (stereo not given in full)	·	·	·	·	·	13µM
COc1ccc(-c2nsc3c(N4CCN(C(=O)c5ccco5)CC4)ncnc23)cc1	?	–	–	?	·	–
CCOC(=O)c1c(OCC)[nH]c2c1cc(O)c1ccccc12	–	–	–	–	·	25µM
CN(C)S(=O)(=O)c1ccc(S(=O)(=O)N(Cc2ccco2)Cc2ccccc2Cl)cc1	?	–	–	12.6µM	–	–
NC(=O)C1CCN(c2oc(-c3ccccc3F)nc2S(=O)(=O)c2ccc(Cl)cc2)CC1	–	–	–	–	11	–
CC(Oc1ccc(Cl)cc1Cl)c1nc(-c2ccccn2)no1 (stereo not given)	–[11.4 µM]	–[11.4 µM]	–	–[11.4 µM]	·	–
COc1ccccc1S(=O)(=O)Cc1ccc(C(=O)N2CCN(c3cccc(Cl)c3)CC2)o1	?	–	–	5µM	–	?
Nc1ccccc1[N+](=O)[O-]	–	–	·	–	·	–
CN(CCOC(=O)c1ccc2c(c1)OCCO2)Cc1ccccc1	·	·	–	·	–	·
Cc1ccc(S(=O)(=O)N2CCN(C(=O)CN3CCc4ccccc4C3)CC2)cc1	?	–	–	10µM	–	–
Cc1nc2cnc(N3CCNCC3)nc2n(CCC#N)c1=O	–	–	–[11.4 µM]	–	·	–
Cc1cc(Cc2cc(C)c(N)cc2N)c(N)cc1N	–[11.4 µM]	–[11.4 µM]	–[11.4 µM]	–[11.4 µM]	·	–[11.5 µM]
Cc1ccc2c(c1)-c1cc(C)nn1C(c1sccc1C)N2 (stereo not given)	?	–	?	?	11	–
CCCn1c(-c2ccc(F)cc2)nc2c(NCCN3CCCC3)nc(C)nc21	?	–	·	?	·	–
COc1ccc(S(=O)(=O)N2CCn3c2nc2ccccc23)cc1	–	–	–	–	–	–
Cc1c(O)ccc2c1OCO2	–[11.4 µM]	·	·	–[11.4 µM]	·	–[11.5 µM]
COc1cccc(Nc2ncc3nc(-c4cccs4)c(=O)n(-c4ccccc4)c3n2)c1	–	–	–[11.4 µM]	–	·	–
O=C(COc1ccccc1)Nc1cccc(-c2nnc(-c3ccccc3)o2)c1	?	–	–	25µM	–	–
Cc1cnc(NC(=O)COc2ccccc2Cl)s1	–	–	1.3µM	–	1.4	–
SMILES	TSHR agonist	Tau filament bind	Luciferase inh	HEK293 cAMP ctrl	Bst PK mod	ERK AVP inh
N#Cc1nc(-c2ccc(OCc3ccc(Cl)cc3)cc2)oc1NCCCn1ccnc1	–	–	–	–	0.33	–
CCOC(=O)C1=C(CS(=O)(=O)c2ccccc2)NC(=O)NC1c1ccccc1OCC (stereo not given)	–	–	–	–	·	–
COc1ccc(CN2C(=O)c3cccnc3C2Nc2ccc(OC)c(Cl)c2)cc1 (stereo not given)	·	–	–	–	–	?
c1ccc(-c2onc3cc4c(cc23)OCCO4)cc1	?	–	13µM	?	·	?
COc1ccccc1C(=O)N1CCN(c2nc3cc(C)c(C)cc3cc2C#N)CC1	?	–	–	13µM	–	–
O=C(Nc1cccc(F)c1)N1CC[C@@]2(CCCN(C(=O)c3cc(C(F)(F)F)cc(C(F)(F)F)c3)C2)C1	–	–	–[11.4 µM]	–	·	–
O=C(O)CSSCC(=O)O	–[11.4 µM]	–[11.4 µM]	–[11.4 µM]	–[11.4 µM]	·	–[11.5 µM]
CN(CCOc1ccc(C[C@H](Nc2ccccc2C(=O)c2ccccc2)C(=O)O)cc1)c1ccccn1	?	40µM!	–	?	·	–
O=C(O)CCCn1nc(-c2ccccc2)c2ccccc21	?	–	–	0.16µM	·	·
COc1cc2c(cc1OC)CN(C(=O)CC1CC3CCC1C3)CC2 (stereo not given)	–	–	13µM	–	–	–
COc1ccc(NC2c3ncccc3C(=O)N2Cc2ccccc2)c(OC)c1 (stereo not given)	–	16µM	–	–	–	–
COC(=O)[C@@]1(Cc2ccc(OC)cc2)[C@H]2c3cc(C(=O)N4CCCC4)n(Cc4ccccn4)c3C[C@H]2CN1C(=O)c1ccccc1	?	–	·	?	·	–
COc1ccc(OC)c(NC2=NC3(CCCC3)N=C(N)N2)c1	–	–	–	–	–	–
CC1(C)Cc2c(sc(NC(=O)c3ccco3)c2C#N)CO1	–	–	7.9µM	–	?	–
Cc1cc(O)c(NC(=O)c2ccc(Br)o2)cc1C	–[11.4 µM]	–[11.4 µM]	?	–[11.4 µM]	·	–
Cc1c(C)c2c(c(C)c1O)CC[C@@](C)(CCC[C@@H](C)CCC[C@@H](C)CCCC(C)C)O2	–	–	–	–	·	–
O=C(OCc1nnc(-c2ccc(Cl)cc2)o1)c1ccc(=O)n(Cc2ccccc2)n1	–	–	–	–	9.84	–
COc1ccc(Br)cc1CNC(=O)C1CCN(S(=O)(=O)N2CCCC2)CC1	–[11.4 µM]	–	–	–	–	–
COc1ccc(OC)c2c(C)cc(N3CCN(C(=O)c4ccc(F)cc4)CC3)nc12	–	–	–	–	·	32µM
COc1cc(OC)cc(-c2nc3cc(C)ccc3o2)c1	–	–	15.8µM	–	–	–
CC(C)Cn1nc(NS(=O)(=O)c2ccccc2)c2cc3ccccc3nc21	·	–	6.3µM	–	4.2	–
CCOC(=O)c1ccc(N2C(=O)c3n[nH]c(C)c3C2c2ccccc2)cc1 (stereo not given)	?	–	–	31.6µM	–	?
[O-][N+]1=c2ccc(Nc3ccccc3)cc2=NC12CCCCC2	?	13µM	–	–	·	?
COc1ccc(Cc2nn3c(Cn4nnc5ccccc54)nnc3s2)cc1	·	–	16µM	–	·	–
Cc1nc(NCc2ccco2)c2c3c(sc2n1)CCC3	?	–	–	16µM	·	?
CCCC(=O)Nc1ncnc2c1ncn2[C@@H]1O[C@@H]2COP(=O)(O)O[C@H]2[C@H]1OC(=O)CCC	–	40µM	–	–	–	–
